This is a sample that favours compounds with a hit; in the whole collection about 7% have one here.
JMJD2A Tudor inh = qHTS Assay for Inhibitors of JMJD2A-Tudor Domain; Lysine-specific demethylase 4A (Homo sapiens), O75164; AlphaScreen JMJD2A-Tudor / H3K4me3 peptide binding; Potency, µM (highest dose often 114 µM), usual class: inhibitors; 390,000 tested, 4.4% active; also: nearly all actives have a fitted effect of over 50% in size
BAZ2B block = qHTS Assay for Inhibitors of BAZ2B; Bromodomain adjacent to zinc finger domain protein 2B (Homo sapiens), Q9UIF8; AlphaScreen BAZ2B-H3K14Ac peptide displacement; Potency, µM (highest dose often 114 µM), most hits filed as inhibitors; 360,000 tested, 4.4% active; AID 504333, 2011; also: nearly all actives have a fitted effect of over 60% in size
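AlphaScreen luminescence quantifies BAZ2B engagement of H3K14Ac peptide; the protein and biotinylated peptide are both at 50 nM final, buffer PBS pH 7.4 with 0.01% Tween-20, all steps at room temperature.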
HP1b binding inh = HTS for Inhibitors of HP1-beta Chromodomain Interactions with Methylated Histone Tails | Chromobox protein homolog 1 (Homo sapiens), P83916 | AlphaScreen HP1-beta / biotin-H3K9me3 peptide binding | Potency, µM (highest dose often 114 µM), hits mostly inhibitors | 390,000 tested, 0.56% active | AID 540317, 2011; also: nearly all actives have a fitted effect of over 70% in size
Target sequence (P83916 whole entry, looked up): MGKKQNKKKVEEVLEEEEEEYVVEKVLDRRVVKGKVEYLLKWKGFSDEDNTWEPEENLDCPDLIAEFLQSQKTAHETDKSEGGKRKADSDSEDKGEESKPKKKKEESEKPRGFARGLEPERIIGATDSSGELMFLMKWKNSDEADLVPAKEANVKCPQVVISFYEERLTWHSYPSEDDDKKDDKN
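HP1-beta protein (50 nM final) preincubated 30 min at room temperature with biotinylated H3(1-18)K9me3 peptide (50 nM) in PBS pH 7.4, 0.01% Tween-20, then compound added for 30 min. AlphaScreen streptavidin donor/nickel chelate acceptor beads (10 ug/mL final), 30 min dark, luminescence read.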
GCN5L2 inh = qHTS Assay for Inhibitors of GCN5L2; Histone acetyltransferase KAT2A (Homo sapiens), Q92830; GCN5L2 HAT assay, ThioGlo1 CoA-SH fluorescence; Potency, µM (titrated, usually from 58.9 µM), most hits filed as inhibitors; 390,000 tested, 0.21% active; AID 504327, 2011
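Fluorescence readout, Ex340nm/Em540nm: ThioGlo1 (50uM final) reacts with free CoA thiol released as 20nM GCN5L2 acetylates H3(1-25) peptide (75uM) using acetyl-CoA (70uM). Compound and enzyme sat 15 min beforehand; 20 min room-temperature reaction.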
PI5P4Ka inh = qHTS for Inhibitors of phosphatidylinositol 5-phosphate 4-kinase (PI5P4K). Phosphatidylinositol 5-phosphate 4-kinase type-2 alpha (Homo sapiens), P48426. PI5P4Kalpha enzyme, ADP-Glo luminescence, 60 min; stronger effect = lower value. max response, %. 330,000 tested, 1.2% active; active = max response of -50% or lower; inconclusive = between -30% and -50%; inactive = -30% or higher; also: value at the top dose of about 77 µM
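Compounds were pin-transferred onto PI5P4Kalpha and substrate in HEPES pH 7.4 buffer with EGTA, CHAPS and 5% DMSO. ATP (5 microM final) started the reaction, which ran 60 minutes at room temperature before ADP-Glo detection.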
PLK1 PBD inh = qHTS for Inhibitors of PLK1-PDB (polo-like kinase 1 - polo-box domain): Primary Screen; Serine/threonine-protein kinase PLK1 (Homo sapiens), P53350; AID 720504, 2013; Potency, µM, most hits filed as inhibitors; 360,000 tested, 2.8% active; Plk1 PBD binding of FITC phosphopeptide, fluorescence polarization; also: series mostly up to about 57 µM; nearly all actives have a fitted effect of over 65% in size
Target sequence (P53350 whole entry, looked up, the tested form may be a part): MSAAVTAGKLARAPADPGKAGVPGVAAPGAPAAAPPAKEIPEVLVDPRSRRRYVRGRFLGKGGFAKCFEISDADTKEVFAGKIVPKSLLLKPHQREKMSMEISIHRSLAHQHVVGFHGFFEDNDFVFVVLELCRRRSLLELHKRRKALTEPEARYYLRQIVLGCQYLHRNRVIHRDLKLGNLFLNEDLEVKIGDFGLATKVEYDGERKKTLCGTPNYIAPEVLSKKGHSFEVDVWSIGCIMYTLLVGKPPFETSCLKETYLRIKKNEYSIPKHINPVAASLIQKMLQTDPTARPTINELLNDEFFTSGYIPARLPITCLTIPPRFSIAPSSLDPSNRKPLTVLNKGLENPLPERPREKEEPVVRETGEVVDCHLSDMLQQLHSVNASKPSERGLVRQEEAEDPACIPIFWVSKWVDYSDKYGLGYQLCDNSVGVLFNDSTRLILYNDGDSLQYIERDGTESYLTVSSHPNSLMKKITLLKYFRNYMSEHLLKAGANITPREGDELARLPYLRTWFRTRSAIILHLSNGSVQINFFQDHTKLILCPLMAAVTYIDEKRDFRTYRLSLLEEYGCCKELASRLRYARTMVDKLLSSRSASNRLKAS
Large screens that a line does not name were inactive. Unless noted, calls follow the shape of the dose curve; as a rule, active = well fitted curve in the direction sought with a large enough effect; inconclusive = small, poorly fitted or top-dose-only effect, or another doubt; inactive = no such curve, though single readings can be large; an effect the other way counts as inactive or inconclusive.

COCC(C)NCc1ccccc1C (configuration not stated)	JMJD2A Tudor inh 6.3µM, BAZ2B block 40µM, HP1b binding inh inconclusive
CNC(=O)N1CCC(C(=O)c2c(C)c(C)c(C)c(C)c2C)CC1	none
Cc1cc(NC(c2ccc(Cl)cc2)c2ccc3cccnc3c2O)no1 (configuration not stated)	JMJD2A Tudor inh inconclusive, BAZ2B block 44.7µM
CCN(CC)C(=O)c1cc(-c2ccc(Cl)cc2)on1	none (no result: PI5P4Ka inh, PLK1 PBD inh)
COc1cc(-c2ncc3ccccn23)cc(OC)c1OC	JMJD2A Tudor inh 11.2µM, BAZ2B block 44.7µM, HP1b binding inh 50.1µM
O=C(NCCCN1CCN(c2ccccc2)CC1)c1sc2ncccc2c1-n1cccc1	JMJD2A Tudor inh inconclusive, BAZ2B block inconclusive (no result: PI5P4Ka inh, PLK1 PBD inh)
O=C(COc1ccccc1)NC1=NCCS1	none
N#C/C(=C/c1ccc(N2CCCCCC2)o1)c1ccc(F)cc1	PI5P4Ka inh inconclusive, PLK1 PBD inh inconclusive (no result: BAZ2B block, GCN5L2 inh)
CCOC(=O)c1cc(CC)sc1N1C(=O)CC(Sc2ccccc2C(=O)O)C1=O (configuration not stated)	BAZ2B block 63.1µM, PLK1 PBD inh inconclusive
CCN1CCCC1CNC(=O)Cn1cc(C)c(=O)[nH]c1=O (configuration not stated)	HP1b binding inh inconclusive (no result: BAZ2B block, GCN5L2 inh)
O=C(OCc1ccc(Br)cc1)c1ccncc1	none
O=C(/C=C/c1ccc([N+](=O)[O-])cc1)Nc1ncc([N+](=O)[O-])s1	BAZ2B block 35µM
CC(Sc1nnc(Cc2ccccc2)o1)C(=O)NC1(C#N)CCCCC1 (configuration not stated)	none (no result: BAZ2B block)
N#C/C(=C\c1ccc(N2CCOCC2)o1)c1ccccc1	JMJD2A Tudor inh inconclusive, BAZ2B block 40µM, GCN5L2 inh inconclusive (no result: PI5P4Ka inh)
Brc1ccccc1CN1CCC(N2CCCCC2)CC1	none (no result: BAZ2B block, PI5P4Ka inh)
CN(C(=O)COc1ccc(Cl)cc1Cl)C1(C)CCS(=O)(=O)C1 (configuration not stated)	none
Cc1sc(NC(=O)CCC(=O)O)c(C(N)=O)c1-c1ccccc1	JMJD2A Tudor inh inconclusive, HP1b binding inh inconclusive, PLK1 PBD inh 13µM
O=S(=O)(c1ccc(Cl)cc1)N1CCN(C2CCN(Cc3ccccc3)CC2)CC1	none
COc1ccc(C(=O)OCC(=O)c2ccc3[nH]c(=O)[nH]c3c2)c(OC)c1OC	none (no result: BAZ2B block)
Cc1cc(=O)n(Cc2ccccc2)c2ccccc12	BAZ2B block inconclusive, PLK1 PBD inh 21µM
O=S(=O)(Nc1ccc(O)c2ccccc12)c1ccc(Br)cc1	BAZ2B block 45µM (no result: JMJD2A Tudor inh, HP1b binding inh, PI5P4Ka inh, PLK1 PBD inh)
COc1cc([N+](=O)[O-])cc(/C=C2/SC(=S)N(Cc3ccccc3)C2=O)c1O	JMJD2A Tudor inh 17.8µM, BAZ2B block 14.1µM, HP1b binding inh inconclusive, GCN5L2 inh inconclusive, PI5P4Ka inh -70.6, PLK1 PBD inh 29.9µM
Cc1cccc(C)c1OCc1cn(CC(=O)c2ccc(O)cc2)nn1	JMJD2A Tudor inh 89µM (no result: BAZ2B block, GCN5L2 inh)
O=C(COc1ccc(Cl)cc1)Nc1nnc(-c2ccco2)o1	JMJD2A Tudor inh 28µM, BAZ2B block 22µM
Cc1ccc(NC(=O)CN2C(=O)NC(C)(CC(C)C)C2=O)cc1F (configuration not stated)	none (no result: BAZ2B block)
CCC(=O)N(c1nnc(SCC(=O)Nc2ccccc2Cl)s1)C1CC1	none
CN(Cc1ccccc1Cl)C(=O)CNC(=O)C12CC3CC(CC(C3)C1)C2	none (no result: BAZ2B block)
O=C(N/N=C/c1cccc(O)c1)c1ccc(-n2cnnn2)cc1	none
CSCCC(NC(=O)/C(=C/c1ccco1)NC(=O)c1ccco1)C(=O)O (configuration not stated)	JMJD2A Tudor inh 40µM (no result: BAZ2B block, GCN5L2 inh)
Cc1ncc(CO)c(/C=N/NC(=S)Nc2ccc(F)cc2)c1O	JMJD2A Tudor inh 40µM, BAZ2B block 3.2µM, HP1b binding inh inconclusive, PI5P4Ka inh inconclusive
CC(=O)C(Cl)C(=O)Nc1ccccc1 (configuration not stated)	PLK1 PBD inh 2.7µM
O=C(NCc1ccco1)c1ccccc1-c1nc(-c2ccccc2)no1	BAZ2B block 56µM (no result: PI5P4Ka inh)
COc1ccc(S(=O)(=O)Nc2ccc(C)c(S(=O)(=O)N3CCOCC3)c2)cc1[N+](=O)[O-]	none
O=C(Nc1ccccc1)Nc1nncs1	PLK1 PBD inh 30µM
Cc1cccc2cc(C(c3nnnn3C(C)(C)C)N(Cc3ccco3)CC3CCCO3)c(=O)[nH]c12 (configuration not stated)	JMJD2A Tudor inh 25µM, BAZ2B block 50µM, HP1b binding inh 16µM
Cc1cc(C)c(-c2csc(Cc3nc(-c4cc5ccccc5oc4=O)cs3)n2)cc1C	JMJD2A Tudor inh inconclusive, PLK1 PBD inh 26.7µM
Cc1ccccc1NC(=O)Cn1c(=O)n(CCC(=O)N2CCc3ccccc3C2)c(=O)c2ccccc21	none (no result: PI5P4Ka inh, PLK1 PBD inh)
CN(C)N1C(=O)C2C3C=CC(O3)C2C1=O (configuration not stated)	none (no result: BAZ2B block, GCN5L2 inh)
COc1ccc2[nH]c(=O)c(CNc3ccc(C)cc3C)cc2c1	none
Cc1ccc(NC2c3ncccc3C(=O)N2Cc2ccc(F)cc2)cc1 (configuration not stated)	none (no result: PI5P4Ka inh)
CC1OC(O[C@H]2CC[C@]3(C)C4C=C[C@]56OC[C@@]7(CC[C@@H](C)[C@H](C)C75)[C@H](O)C[C@@]6(C)[C@]4(C)CC[C@H]3C2(C)C)C(OC2OC(CO)C(O)C(O)C2OC2OCC(O)C(O)C2O)C(O)C1O (some centres not stated)	BAZ2B block inconclusive (no result: JMJD2A Tudor inh, HP1b binding inh, PI5P4Ka inh, PLK1 PBD inh)
COC(=O)C1=C(C)NC(=O)/C1=C\N(C)C	none
O=C1N=C(N2C=CC(=C3C=CNC=C3)C=C2)/C(=C/N=NC(=O)c2ccccc2O)S1	JMJD2A Tudor inh inconclusive, BAZ2B block 50.1µM, HP1b binding inh 44.7µM, PI5P4Ka inh -60.7
CC(Sc1nc(C(C)(C)C)cc(-c2ccccc2)c1C#N)C(=O)Nc1ccccc1 (configuration not stated)	HP1b binding inh inconclusive, PLK1 PBD inh 11.9µM
O=c1[nH]cncc1OCc1ccccc1	none (no result: BAZ2B block, GCN5L2 inh)
COc1ccc(-c2cc(C(=O)N/N=C/c3ccc(OC)c(COCC(F)(F)C(F)F)c3)c3ccccc3n2)c(OC)c1	JMJD2A Tudor inh inconclusive, HP1b binding inh inconclusive, PLK1 PBD inh 2.99µM
COc1cc(CNC(=O)CCCC(=O)c2ccccc2)cc(OC)c1OC	PLK1 PBD inh 24µM

Compound activity deposited in PubChem by National Center for Advancing Translational Sciences (NCATS).
